The supplement of paper PMC8371130
Structures can show the parent of a compound that is named as a salt.

System: HL-1
Assay: relative cell viability (CellTiter-Glo) vs DMSO control (% of DMSO control); higher = more viable cells
Conditions: oxygen condition: normoxia 72 h; 40 nM
Procedure, shortened: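 In 384-well plates, 1000 HL-1 mouse atrial cardiomyocytes per well were plated with compounds at 40, 200, 1000 or 5000 nM in 0.01% DMSO. Hypoxia at 1% O2 for 48 h began one day later and was followed by 24 h of reoxygenation, with parallel plates held in normoxia. CellTiter-Glo luminescence gave cell viability relative to vehicle-treated control cells.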

Point of comparison: `CC(=O)O[C@H]1C[C@@H]2CC[C@@H]3[C@H](CC[C@@]4(C)[C@H]3C[C@H]([N+]3(C)CCCCC3)[C@@H]4OC(C)=O)[C@@]2(C)C[C@@H]1[N+]1(C)CCCCC1` [Pancuronium], relative cell viability 101. Against it:
- N.N.[Cl][Pt][Cl] [Cisplatin] — lower, 82.7
- CCN(C)C(=O)Oc1cccc([C@H](C)N(C)C)c1 [Rivastigmine tartrate] — lower, 99.9
- C[C@@H]1O[C@@H](O[C@H]2C[C@@H](O)[C@]3(CO)[C@H]4[C@H](O)C[C@]5(C)[C@@H](C6=CC(=O)OC6)CC[C@]5(O)[C@@H]4CC[C@]3(O)C2)[C@H](O)[C@H](O)[C@H]1O [Ouabain] — higher, 105
- OC(c1ccccc1)(c1ccccc1)C1CCNCC1 [Azacyclonol] — higher, 108
- CCC1(c2cccc(O)c2)CCCCN(C)C1 (centres undefined) [Meptazinol HCl] — lower, 97.7
- CNC(=O)Oc1ccc2c(c1)[C@]1(C)CCN(C)[C@@H]1N2C [Physostigmine Salicylate] — lower, 84.3
- CN1[C@@H]2CC[C@H]1C[C@@H](OC(=O)[C@H](CO)c1ccccc1)C2 [Hyoscyamine] — higher, 109
- C[C@]12CC[C@H](O)CC1=CC[C@@H]1[C@@H]2CC[C@]2(C)C(=O)CC[C@@H]12 [Dehydroepiandrosterone] — lower, 95.4
- CN(C)C(=O)Oc1ccc[n+](C)c1 [Pyridostigmine Bromide] — lower, 92.1
- CN1c2ccccc2C(NCCCCCCC(=O)O)c2ccc(Cl)cc2S1(=O)=O (centres undefined) [Tianeptine sodium] — lower, 98.8
- CCCN1C[C@H](CSC)C[C@@H]2c3cccc4[nH]cc(c34)C[C@H]21 [Pergolide mesylate] — higher, 105
- O=C(O)c1nn(Cc2ccc(Cl)cc2Cl)c2ccccc12 [Lonidamine] — higher, 111
- C#C[C@]1(O)C=C[C@H]2[C@@H]3CCC4=CC(=O)CC[C@@H]4[C@H]3CC[C@@]21CC [Gestodene] — higher, 111
- Cc1cccc([C@H](C)c2c[nH]cn2)c1C [Dexmedetomidine HCl] — higher, 106
- C[N+](C)(C)CCCCCCCCCC[N+](C)(C)C [Decamethonium bromide] — higher, 107
- O=P1(N(CCCl)CCCl)NCCCO1 (centres undefined) [Cyclophosphamide monohydrate] — higher, 104
- CN1C(=O)COc2c(C(=O)NC3CN4CCC3CC4)cc(Cl)cc21 (centres undefined) [Azasetron HCl] — lower, 94.8
- Cc1cccc(C)c1NC1=NCCCS1 [Xylazine HCl] — higher, 106
- CC[C@@H](C(N)=O)N1CCCC1=O [Levetiracetam] — higher, 109
- O=C(O[C@H]1C[N+]2(CCCOc3ccccc3)CCC1CC2)C(O)(c1cccs1)c1cccs1 [Aclidinium Bromide] — higher, 103
- CC[N+]1(C)CCCC(OC(=O)C(O)(c2ccccc2)c2ccccc2)C1 (centres undefined) [Pipenzolate Bromide] — lower, 100
- C[C@]12C/C(=C/O)C(=O)C[C@@H]1CC[C@@H]1[C@@H]2CC[C@@]2(C)[C@H]1CC[C@]2(C)O [Oxymetholone] — higher, 104
- O=c1[nH]c2ccccc2n1CCCN1CCC(n2c(=O)[nH]c3cc(Cl)ccc32)CC1 [Domperidone] — lower, 100
- CC[C@@]1(O)C(=O)OCc2c1cc1n(c2=O)Cc2cc3ccccc3nc2-1 [Camptothecin] — higher, 104
- Cc1cccc([C@H](C)c2c[nH]cn2)c1C [Dexmedetomidine] — higher, 107
- COc1ccc(C(=O)N2CCCC2=O)cc1 [Aniracetam] — the same, 101

Same assay, conditions: oxygen condition: normoxia 72 h; 200 nM

Point of comparison: `C[C@@H]1O[C@@H](O[C@H]2C[C@@H](O)[C@]3(CO)[C@H]4[C@H](O)C[C@]5(C)[C@@H](C6=CC(=O)OC6)CC[C@]5(O)[C@@H]4CC[C@]3(O)C2)[C@H](O)[C@H](O)[C@H]1O` [Ouabain], relative cell viability 105. Against it:
- N.N.[Cl][Pt][Cl] [Cisplatin] — lower, 80.6
- CCN(C)C(=O)Oc1cccc([C@H](C)N(C)C)c1 [Rivastigmine tartrate] — higher, 106
- OC(c1ccccc1)(c1ccccc1)C1CCNCC1 [Azacyclonol] — lower, 101
- CCC1(c2cccc(O)c2)CCCCN(C)C1 (centres undefined) [Meptazinol HCl] — lower, 98.3
- CNC(=O)Oc1ccc2c(c1)[C@]1(C)CCN(C)[C@@H]1N2C [Physostigmine Salicylate] — lower, 84.1
- CN1[C@@H]2CC[C@H]1C[C@@H](OC(=O)[C@H](CO)c1ccccc1)C2 [Hyoscyamine] — lower, 101
- C[C@]12CC[C@H](O)CC1=CC[C@@H]1[C@@H]2CC[C@]2(C)C(=O)CC[C@@H]12 [Dehydroepiandrosterone] — lower, 95.8
- CC(=O)O[C@H]1C[C@@H]2CC[C@@H]3[C@H](CC[C@@]4(C)[C@H]3C[C@H]([N+]3(C)CCCCC3)[C@@H]4OC(C)=O)[C@@]2(C)C[C@@H]1[N+]1(C)CCCCC1 [Pancuronium] — the same, 105
- CN(C)C(=O)Oc1ccc[n+](C)c1 [Pyridostigmine Bromide] — lower, 104
- CN1c2ccccc2C(NCCCCCCC(=O)O)c2ccc(Cl)cc2S1(=O)=O (centres undefined) [Tianeptine sodium] — lower, 103
- CCCN1C[C@H](CSC)C[C@@H]2c3cccc4[nH]cc(c34)C[C@H]21 [Pergolide mesylate] — lower, 102
- O=C(O)c1nn(Cc2ccc(Cl)cc2Cl)c2ccccc12 [Lonidamine] — lower, 102
- C#C[C@]1(O)C=C[C@H]2[C@@H]3CCC4=CC(=O)CC[C@@H]4[C@H]3CC[C@@]21CC [Gestodene] — lower, 103
- Cc1cccc([C@H](C)c2c[nH]cn2)c1C [Dexmedetomidine HCl] — lower, 96.7
- C[N+](C)(C)CCCCCCCCCC[N+](C)(C)C [Decamethonium bromide] — lower, 103
- O=P1(N(CCCl)CCCl)NCCCO1 (centres undefined) [Cyclophosphamide monohydrate] — lower, 97
- CN1C(=O)COc2c(C(=O)NC3CN4CCC3CC4)cc(Cl)cc21 (centres undefined) [Azasetron HCl] — lower, 98.3
- Cc1cccc(C)c1NC1=NCCCS1 [Xylazine HCl] — lower, 98.1
- CC[C@@H](C(N)=O)N1CCCC1=O [Levetiracetam] — higher, 113
- O=C(O[C@H]1C[N+]2(CCCOc3ccccc3)CCC1CC2)C(O)(c1cccs1)c1cccs1 [Aclidinium Bromide] — higher, 115
- CC[N+]1(C)CCCC(OC(=O)C(O)(c2ccccc2)c2ccccc2)C1 (centres undefined) [Pipenzolate Bromide] — higher, 111
- C[C@]12C/C(=C/O)C(=O)C[C@@H]1CC[C@@H]1[C@@H]2CC[C@@]2(C)[C@H]1CC[C@]2(C)O [Oxymetholone] — lower, 102
- O=c1[nH]c2ccccc2n1CCCN1CCC(n2c(=O)[nH]c3cc(Cl)ccc32)CC1 [Domperidone] — lower, 98.5
- CC[C@@]1(O)C(=O)OCc2c1cc1n(c2=O)Cc2cc3ccccc3nc2-1 [Camptothecin] — the same, 105
- Cc1cccc([C@H](C)c2c[nH]cn2)c1C [Dexmedetomidine] — lower, 104
- COc1ccc(C(=O)N2CCCC2=O)cc1 [Aniracetam] — lower, 104
